Drawing on article doi:10.1101/2024.03.05.583629, this text covers binding signal for 10 sequences.

The assay deals with pT7_6His-AlfaTag-ZIF268 (human, UniProt P18146 335-423). Put plainly: PADIT-seq. The settings on record: dsDNA, one strand shown.
Consider “CTCGAGGATATCAAGATCTGGCCTCGGCCACCCACGCGGAACCTCTAGCTAGCCGACTCACTATAGGGATAATCGCCCTGAGCAAAGACC”, for which the binding signal was 2.1 ± 0.135 log2FC.

“CTCGAGGATATCAAGATCTGGCCTCGGCGCGTGGTTTGGAACCTCTAGCTAGCCGACTCACTATAGGGATAATCGCCCTGAGCAAAGACC” gave a binding signal of 0.236 ± 0.101 log2FC.

For “CTCGAGGATATCAAGATCTGGCCTCGGCGGATGGGCGGGAACCTCTAGCTAGCCGACTCACTATAGGGATAATCGCCCTGAGCAAAGACC”, the binding signal amounted to 0.0532 ± 0.0937 log2FC.

In turn, “CTCGAGGATATCAAGATCTGGCCTCGGCCTGTGGGCGGGAACCTCTAGCTAGCCGACTCACTATAGGGATAATCGCCCTGAGCAAAGACC” gave a binding signal of 2.23 ± 0.0754 log2FC.

The sequence “CTCGAGGATATCAAGATCTGGCCTCGGCGCGTGGGTAGGAACCTCTAGCTAGCCGACTCACTATAGGGATAATCGCCCTGAGCAAAGACC” had a binding signal of 1.97 ± 0.0958 log2FC.

“CTCGAGGATATCAAGATCTGGCCTCGGCGCGTGGTCCGGAACCTCTAGCTAGCCGACTCACTATAGGGATAATCGCCCTGAGCAAAGACC” gave a binding signal of 0.192 ± 0.0971 log2FC.

As for “CTCGAGGATATCAAGATCTGGCCTCGGCGGCCCACGCGGAACCTCTAGCTAGCCGACTCACTATAGGGATAATCGCCCTGAGCAAAGACC”, the binding signal stood at 0.55 ± 0.0922 log2FC.

“CTCGAGGATATCAAGATCTGGCCTCGGCGCGTGCGCGGGAACCTCTAGCTAGCCGACTCACTATAGGGATAATCGCCCTGAGCAAAGACC”: the binding signal amounted to 0.264 ± 0.107 log2FC.

Consider “CTCGAGGATATCAAGATCTGGCCTCGGCCCGTGGGCGGGAACCTCTAGCTAGCCGACTCACTATAGGGATAATCGCCCTGAGCAAAGACC”, for which the binding signal is 3.06 ± 0.0841 log2FC.

For the sequence “CTCGAGGATATCAAGATCTGGCCTCGGCGCGTGGGTGGGAACCTCTAGCTAGCCGACTCACTATAGGGATAATCGCCCTGAGCAAAGACC”, the binding signal came out at 4.08 ± 0.0892 log2FC.
